For 14 compounds, composite z-score and z-score results are on record in PubChem BioAssay.

Test [1] is described as follows: binders of probe aFSTL3 on microarray, primary screen, stem cell growth factor project, biochemical, small-molecule microarray, fluorescence 635/667 (AID 1064).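 Note: measures binding of the biotinylated anti-FSTL3 antibody to printed compounds.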 The note with it: higher = more signal.
Test [2] is described as follows: binders from COS7 lysate, DM2A8 probe, primary screen, torsin A project, cell lysate, small-molecule microarray, fluorescence 635/667 (AID 1065). The note with it: higher = more signal, COS7 lysate expressing mutant human TOR1A.
Test [3] in a line: binders of probe aFGF2 on microarray, primary screen, stem cell growth factor project, biochemical, small-molecule microarray, fluorescence 635/667 (AID 1067).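 Note: measures binding of biotinylated aFGF2 protein to printed compounds on slides; z-score merges feature fluorescence and signal-to-noise across triplicate slides.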 The note with it: higher = more signal.
A short description of test [4]: binders of probe aFGF10 on microarray, primary screen, stem cell growth factor project, biochemical, small-molecule microarray, fluorescence 635/667 (AID 1071).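 Note: score merges 667 nm spot intensity and signal to noise from triplicate slides.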 The note with it: higher = more signal.
Test [5] addresses Neurogenic locus notch homolog protein 2 (Homo sapiens) (UniProt Q04721). Put plainly: Notch2 binders on small-molecule microarrays, primary screen, biochemical, small-molecule microarray, 635 nm fluorescence, stem cell growth factors (AID 1073). The note with it: Notch2 binding, higher = more signal.
In test [6] the target is Pro-neuregulin-1, membrane-bound isoform (Homo sapiens) (UniProt Q02297). The test is described as follows: NRG1 binders on small-molecule microarrays, primary screen, psychiatric disease protein project, biochemical, small-molecule microarray, fluorescence 635/667 (AID 1075).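 Note: score combines 667 nm spot fluorescence with signal to noise.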 The note with it: NRG1 binding, 635 nm fluorescence, higher = more signal.
Test [7] deals with Neuregulin-1 EGF-like domain. The test is described as follows: binders of neuregulin-1 EGF-like domain, primary screen, biochemical, small-molecule microarray, 635 nm fluorescence (AID 1081).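 Note: binding of the protein to compounds printed on small-molecule microarray slides.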 The note with it: small-molecule microarray binding, higher = more signal.
The nature of test [8]: FRG1 promoter luciferase signal modulators, primary screen, FRG1 inhibition for FSHD, cell-based, C2C12 myotubes, firefly/Renilla luciferase, luminescence (AID 1084). The note with it: higher = more signal, called active from +8 up or from −8 down.
Test [9] in a line: binders of probe aFST on microarray, primary screen, stem cell growth factor project, biochemical, small-molecule microarray, fluorescence 635/667 (AID 1086).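 Note: score merges 667 nm fluorescence with signal-to-noise of each printed compound spot.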 The note with it: higher = more signal.
Test [10] can be described thus: binders of probe aHhip on microarray, primary screen, stem cell growth factor project, biochemical, small-molecule microarray, fluorescence 635/667 (AID 1087).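 Note: score merges spot fluorescence at 667nm with spot signal to noise ratio.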 The note with it: higher = more signal.

The source made the active and inactive calls.

Sequence of Neurogenic locus notch homolog protein 2 (Homo sapiens) (Q04721 whole entry, looked up, canonical isoform): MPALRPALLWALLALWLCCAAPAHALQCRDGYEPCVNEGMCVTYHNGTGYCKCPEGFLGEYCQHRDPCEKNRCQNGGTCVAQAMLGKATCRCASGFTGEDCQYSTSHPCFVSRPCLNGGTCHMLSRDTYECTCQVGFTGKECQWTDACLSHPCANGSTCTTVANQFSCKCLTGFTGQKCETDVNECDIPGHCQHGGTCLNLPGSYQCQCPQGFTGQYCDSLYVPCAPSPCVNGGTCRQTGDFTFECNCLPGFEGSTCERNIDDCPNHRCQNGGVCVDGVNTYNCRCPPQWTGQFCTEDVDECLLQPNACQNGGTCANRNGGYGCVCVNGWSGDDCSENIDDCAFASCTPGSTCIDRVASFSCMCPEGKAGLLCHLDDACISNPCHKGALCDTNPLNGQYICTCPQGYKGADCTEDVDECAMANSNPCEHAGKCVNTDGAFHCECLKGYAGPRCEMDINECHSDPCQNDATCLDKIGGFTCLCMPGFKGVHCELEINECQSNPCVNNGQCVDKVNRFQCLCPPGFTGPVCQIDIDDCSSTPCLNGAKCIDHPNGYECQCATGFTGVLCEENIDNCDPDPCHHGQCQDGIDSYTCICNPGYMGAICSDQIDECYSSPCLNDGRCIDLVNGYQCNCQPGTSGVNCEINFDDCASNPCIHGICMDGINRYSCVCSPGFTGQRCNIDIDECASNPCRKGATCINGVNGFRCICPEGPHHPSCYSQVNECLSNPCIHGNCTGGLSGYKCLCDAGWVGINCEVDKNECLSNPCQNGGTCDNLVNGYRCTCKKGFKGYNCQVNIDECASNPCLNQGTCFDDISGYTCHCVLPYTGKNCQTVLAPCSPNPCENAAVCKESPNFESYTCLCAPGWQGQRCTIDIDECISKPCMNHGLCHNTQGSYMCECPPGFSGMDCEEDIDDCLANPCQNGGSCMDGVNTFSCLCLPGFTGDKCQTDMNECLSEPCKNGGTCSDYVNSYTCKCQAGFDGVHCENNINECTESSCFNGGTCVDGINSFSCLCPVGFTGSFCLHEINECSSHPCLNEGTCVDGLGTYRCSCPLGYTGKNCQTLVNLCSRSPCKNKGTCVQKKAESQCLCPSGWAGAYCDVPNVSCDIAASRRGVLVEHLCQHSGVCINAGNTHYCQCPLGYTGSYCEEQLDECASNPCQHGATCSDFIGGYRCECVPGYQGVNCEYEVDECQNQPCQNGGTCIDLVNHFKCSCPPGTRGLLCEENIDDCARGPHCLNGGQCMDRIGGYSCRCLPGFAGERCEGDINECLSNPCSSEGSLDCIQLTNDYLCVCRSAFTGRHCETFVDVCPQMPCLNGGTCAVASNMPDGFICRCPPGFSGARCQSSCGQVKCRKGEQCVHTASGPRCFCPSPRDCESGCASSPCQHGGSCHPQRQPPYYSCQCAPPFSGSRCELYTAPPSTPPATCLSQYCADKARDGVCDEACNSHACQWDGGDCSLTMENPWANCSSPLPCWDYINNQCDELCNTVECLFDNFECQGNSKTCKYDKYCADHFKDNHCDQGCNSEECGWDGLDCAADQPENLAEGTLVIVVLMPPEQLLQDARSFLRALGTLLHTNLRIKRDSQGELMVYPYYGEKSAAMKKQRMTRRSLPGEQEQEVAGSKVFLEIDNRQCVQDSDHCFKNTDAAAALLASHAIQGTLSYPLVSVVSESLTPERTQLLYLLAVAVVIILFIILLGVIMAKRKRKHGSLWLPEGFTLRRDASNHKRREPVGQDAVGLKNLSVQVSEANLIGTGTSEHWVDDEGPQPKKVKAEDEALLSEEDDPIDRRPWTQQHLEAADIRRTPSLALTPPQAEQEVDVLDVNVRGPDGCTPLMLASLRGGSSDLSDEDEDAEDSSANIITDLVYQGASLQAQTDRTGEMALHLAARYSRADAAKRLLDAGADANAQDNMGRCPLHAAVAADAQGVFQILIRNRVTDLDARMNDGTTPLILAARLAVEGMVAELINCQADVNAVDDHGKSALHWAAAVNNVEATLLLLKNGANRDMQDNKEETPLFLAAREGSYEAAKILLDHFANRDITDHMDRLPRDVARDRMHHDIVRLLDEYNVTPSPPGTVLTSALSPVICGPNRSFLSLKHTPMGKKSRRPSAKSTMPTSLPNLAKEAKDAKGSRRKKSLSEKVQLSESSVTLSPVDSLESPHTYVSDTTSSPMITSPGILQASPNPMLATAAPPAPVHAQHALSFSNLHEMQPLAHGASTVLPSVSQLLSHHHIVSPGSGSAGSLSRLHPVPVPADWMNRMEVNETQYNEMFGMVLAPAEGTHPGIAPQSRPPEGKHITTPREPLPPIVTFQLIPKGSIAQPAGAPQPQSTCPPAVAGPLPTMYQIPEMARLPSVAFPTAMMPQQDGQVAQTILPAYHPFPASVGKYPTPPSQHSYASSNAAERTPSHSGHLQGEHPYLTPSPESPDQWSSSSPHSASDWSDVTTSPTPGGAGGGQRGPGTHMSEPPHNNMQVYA
Sequence of Pro-neuregulin-1, membrane-bound isoform (Homo sapiens) (Q02297 whole entry, looked up, the tested form may be a part, canonical isoform): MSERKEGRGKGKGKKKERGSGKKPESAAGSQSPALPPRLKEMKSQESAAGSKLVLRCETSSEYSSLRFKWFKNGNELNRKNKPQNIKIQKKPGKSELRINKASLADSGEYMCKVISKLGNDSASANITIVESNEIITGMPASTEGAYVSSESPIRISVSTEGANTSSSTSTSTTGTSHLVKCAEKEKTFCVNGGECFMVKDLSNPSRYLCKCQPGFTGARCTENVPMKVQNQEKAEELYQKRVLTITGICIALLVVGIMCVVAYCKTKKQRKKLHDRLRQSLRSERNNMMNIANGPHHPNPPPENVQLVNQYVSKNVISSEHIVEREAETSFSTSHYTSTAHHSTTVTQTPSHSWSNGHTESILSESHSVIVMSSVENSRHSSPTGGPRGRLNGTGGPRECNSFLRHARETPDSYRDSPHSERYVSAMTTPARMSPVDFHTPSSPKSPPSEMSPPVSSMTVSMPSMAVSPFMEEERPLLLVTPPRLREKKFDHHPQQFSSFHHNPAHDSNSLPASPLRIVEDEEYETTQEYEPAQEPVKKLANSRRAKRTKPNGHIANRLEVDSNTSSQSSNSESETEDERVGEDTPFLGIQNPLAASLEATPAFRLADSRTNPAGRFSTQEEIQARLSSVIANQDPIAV

Regarding `CCOC(=O)C1=CCC(c2cc3ccccc3[nH]2)N(S(=O)(=O)c2ccccc2[N+](=O)[O-])C1` (stereo not given), the composite z-score in [1] was -0.191; in test [2], 0.0999; in test [3], -0.0481; in test [4], 0.465; in [5], 1.37; in test [6] it was 1.48. Also, the figures for the composite z-score in [7], in test [9] and in test [10] were 0.957, 0.361 and 0.0505, respectively. For the same compound, the z-score in [8] was -2.98 (inactive).

On to `COc1ccc([Si](C)(C)[C@H]2[C@H](CC(=O)N3Cc4ccccc4C[C@H]3CO)O[C@@]3(C(=O)N(Cc4cccc(N5C(=O)c6cccc7cccc5c67)c4)c4ccccc43)[C@@H]2C)cc1`, for which the composite z-score in test [1] is -0.581; in [2] it was 0.847; in test [3], -0.0859; in [4] it was 0.539; in [5] it was 0.0297; in [6] it was 0.997. Also, the composite z-score in test [7] is 1.03; in test [9], 0.487; in [10], -0.648. Moreover, the z-score in [8] is -2.61 (inactive).

For `CC(C)C[C@H]1NC(=O)[C@@]23C(=O)N[C@@H](Cc4ccccc4)C2[C@H](C)[C@@]2(C)O[C@H]2C3/C=C/C/C=C\CNC(=O)[C@@H]2CCCN2C1=O` (stereo not given in full), the composite z-score in [1] was -0.504; in test [2] it was -0.39; in test [3], -0.078; in test [4], 0.774; in test [5], 0.303; in test [6], 0.912. In addition, the composite z-score in test [7] was 0.665; in test [9], 0.52; in [10], -0.0645. In addition, the z-score in test [8] was 0.31 (inactive).

As for `CO[C@H]1O[C@H](CO)[C@@H](OC(=O)Nc2ccccc2)[C@@H]2OC(=O)[C@H](Cc3ccccc3)C/C=C/C[C@@H](Cc3ccccc3)C(=O)O[C@@H]12`, the composite z-score stood at 0.146 in test [1]; 0.779 in test [2]; 0.0732 in test [3]; 0.775 in [4]; 1.48 in [5]; 1.14 in test [6]. Moreover, the composite z-score in test [7] was 1.04; in test [9] it was 0.654; in test [10] it was -0.0296. Also, in [8], the z-score is -1.64 (inactive).

For `C=CCOC(=O)[C@H]1[C@@H]2C(=O)O[C@@H](c3ccccc3)[C@@H](c3ccccc3)N2[C@@H](c2ccc(OCCOC(=O)[C@@H]3C[C@@H]4C(=O)N[C@@H](CC(C)C)C(=O)N4[C@@H]3c3ccc(O)cc3)cc2)[C@]12C(=O)Nc1ccc(I)cc12`, the composite z-score is -0.185 in test [1]; 0.246 in [2]; -0.158 in test [3]; -0.0479 in [4]; 0.672 in [5]; 1.33 in [6]. Moreover, the results for the composite z-score in test [7], in test [9] and in [10] were 1.29, -0.0054 and 0.15, respectively. In addition, the z-score in test [8] is -1.13 (inactive).

On to `CCCC[C@@H]1C[C@H]1[C@@H](NC(=O)Cc1ccccc1)c1ccc(Cl)cc1`, for which the composite z-score in test [1] was found to be 0.409; in test [2], 0.469; in test [3], 0.428; in test [4] it was 0.671; in test [5] it was 1.63; in test [6], 1.72. Further, the values for the composite z-score in test [7], in test [9] and in test [10] were 1.19, 1.46 and -0.193, respectively. For the same compound, the z-score in [8] is -2.4 (inactive).

Consider `CN(C)C(=O)[C@@]1(CCS(=O)(=O)c2ccccc2)N=C(c2ccc(OCCCO)cc2)O[C@H]1c1ccccc1N=[N+]=[N-]`, for which the composite z-score in [1] is -0.35; in test [2] it was 0.259; in test [3] it was 0.167; in [4] it was 0.792; in test [5], 1.32; in test [6] it was 1.55. Further, the composite z-score in [7] is 0.551; in [9], 1.49; in test [10] it was -0.0994. The z-score in test [8] was 0.401 (inactive).

For the compound `COCCOC(=O)N1C(=O)[C@@]2(c3cc(C#CC4=CCCCC4)ccc31)[C@H](c1ccccc1OCCO)N1[C@H](c3ccccc3)[C@H](c3ccccc3)OC(=O)[C@H]1[C@@H]2C(N)=O`, the composite z-score in test [1] was -0.42; in test [2] it was 0.599; in test [3], 0; in test [4], 0.525; in test [5], 0.931; in [6], -0.253. For the same compound, the composite z-score in test [7] was 1.05; in test [9], 0.366; in test [10], -0.217. The z-score in [8] is -0.89 (inactive).

As to `Cc1ccccc1C(O)C1C=CC2C(=O)N(c3ccccc3)C(=O)C2N1Nc1ccccc1F` (stereo not given), the composite z-score amounted to 0.397 in test [1]; 0.0771 in test [2]; 0.213 in test [3]; 0.737 in [4]; 1.16 in [5]; 2.15 in [6]. Also, the results for the composite z-score in test [7], in [9] and in test [10] were 0.93, 1.19 and -0.0994, respectively. In addition, in test [8], the z-score is -1.35 (inactive).

Turning to `C=CCOC(=O)[C@H]1[C@@H]2C(=O)O[C@@H](c3ccccc3)[C@@H](c3ccccc3)N2[C@@H](c2ccc(OCCOC(=O)[C@@H]3C[C@@H]4C(=O)N[C@@H](Cc5ccccc5)C(=O)N4[C@@H]3c3ccc(O)cc3)cc2)[C@]12C(=O)Nc1ccccc12`, the composite z-score in test [1] is -0.372; in [2], 0.268; in [3], -0.0713; in [4], 0.278; in [5], 0.217; in [6], 0.403. Besides, the composite z-score in test [7] was 1.21; in [9] it was -0.121; in [10] it was -0.0645. Moreover, the z-score in test [8] was 0.503 (inactive).

Turning to `COCCOC(=O)N1C(=O)[C@@]2(c3cc(C#CCC(C(=O)OC)C(=O)OC)ccc31)[C@H](C(N)=O)[C@H]1C(=O)O[C@H](c3ccccc3)[C@H](c3ccccc3)N1[C@@H]2c1ccc(OCCO)cc1`, the composite z-score in test [1] was -0.231; in test [2], 0.787; in test [3] it was 0.0001; in test [4], 0.906; in test [5] it was 1.34; in test [6], 1.19. Besides, the figures for the composite z-score in test [7], in [9] and in test [10] were 1.23, 0.111 and -0.249, respectively. Moreover, in test [8], the z-score is 0.789 (inactive).

As for `CC(C)CNC(=O)[C@@H]1c2ccccc2C(=O)N(Cc2ccccc2)[C@H]1c1ccc(CO)cc1`, the composite z-score in test [1] was 1.12; in test [2], 0.886; in [3], 0.0173; in test [4], -0.0403; in test [5], -1.04; in test [6], 0.935. In addition, the composite z-score in [7] is 0.76; in test [9] it was -0.469; in test [10] it was -0.118. The z-score in test [8] is -0.504 (inactive).

Consider `C=C(COC)C(=O)CC[C@@H](OC(=O)c1cccnc1)c1cccc(OCCO)c1`, for which the composite z-score in [1] was 0.0424; in test [2], 0.759; in test [3], -0.0332; in [4] it was 0.455; in test [5] it was -0.0967; in [6] it was 0.851. For the same compound, the composite z-score was 0.762 in [7], 0.532 in [9] and -0.171 in [10]. Besides, the z-score in test [8] is 0.587 (inactive).

Regarding `CC(C)[Si](C#CCCCC#N)(O[C@H](c1ccccc1)c1cn([C@H](C)c2ccccc2)nn1)C(C)C`, the composite z-score was -0.207 in [1]; 0.268 in [2]; -0.0538 in test [3]; 0.505 in test [4]; 0.792 in [5]; 0.816 in [6]. The composite z-score in test [7] was 0.726; in test [9], 0.612; in test [10], -0.214. The z-score in [8] was -2.24 (inactive).
